The panel holds about 83,000 compounds, 20% with a hit somewhere; the sample as a whole holds those more often.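 48-hour exposure, single concentration, 96-well plates; percent growth endpoint where 0 means no net growth. Active: below 10.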 Calls of active or inactive are those of the source.
What follows are compounds tested on MOLT-4 leukemia (assay: NCI-60 one-dose screen, 48 h (100 = growth as untreated, 0 = no growth, -100 = all killed)). Details: 10 µM unless noted.
Experimental: Growth inhibition of the MOLT-4 human tumor cell line is measured as a screen for anti-cancer activity. Cells are grown in 96 well plates and exposed to the test compound for 48 hours. Compounds are tested at a single concentration, which is 10^-5 M for most compounds. The reported endpoint is percent growth (GI% or GIPRCNT), where numbers from 0 - 100% represent growth inhibition, and numbers from -100% - 0 represent cell death. For example, a value of 40 represents 60% growth inhibition. A value of 0 means no net growth occurred over the course of the experiment. A value of -40 indicates 40% of cells at the beginning of the experiment died by the end of the experiment. A value of -100 means all cells are dead at the end of the experiment.
NCI-60 Human Tumor Cell Lines Screen was performed using the standard one-dose NCI protocol, which is described in more detail at https://dtp.cancer.gov/discovery_development/nci-60/default.htm.
Compounds with GIPRCNT values below 10 were considered active. Activity score was based on GIPRCNT using the following formula: […]
Score is 0 for GIPRCNT values of 100 or above, 50 for GIPRCNT values of 0, and 100 for GIPRCNT values of -100.

| SMILES | growth |
| --- | --- |
| Cn1c(NCCc2ccc(O)c(O)c2)nc2c1c(=O)n(Cc1ccc(Cl)c(Cl)c1)c(=O)n2C | 11.8% (inactive) |
| COc1ccc(C(=O)c2sc3nc4c(c(-c5cccnc5)c3c2N)CCCC4)cc1OC | 41.4% (inactive) |
| C#Cc1cccc(NC(=O)c2ccccc2NC(=O)CCl)c1 | 70.3% [8.25 µM] (inactive) |
| O=C1/C(=C/c2ccc3c(c2)OCO3)SC(=S)N1CCc1ccc(O)cc1 | 87.3% (inactive) |
| O=C(N/N=C/c1ccccc1O)c1ccccc1Nc1ccnc(C(F)(F)F)c1 | 5.72% (active) |
| Cc1cc2nc3[nH]c4ccccc4c3nc2cc1C | 89.7% (inactive) |
| CN(C)c1ccc(NC(=O)c2ccc(/C=C/C(=O)c3ncc[nH]3)cc2)cc1 | 27.1% (inactive) |
| Cc1cc2c3ccccc3ccc2[n+]2ccccc12 | 2.74% (active) |
| CNC(=O)c1cc(Oc2ccc(NC(=O)Nc3ccc(Cl)c(OC(F)(F)F)c3)c(F)c2)ccn1 | 20.2% (inactive) |
| Cn1cc(-c2nonc2-c2c[nH]c3ccc(F)cc23)c2cccnc21 | 63.4% (inactive) |
| CCn1c(Cc2ccccc2Nc2c(Cl)cccc2Cl)nnc1SCC(=O)NN1C(=O)/C(=C/c2cc(OC)c(O)c(OC)c2)SC1=S | 23.1% (inactive) |
| CC(=O)c1cc2c(N)c(C(=O)Nc3cccc(F)c3C)sc2nc1C | 79.1% (inactive) |
| COc1cc2nc(N3CCCC3)nc(NCCc3ccccc3)c2cc1OC | -2.23% (active) |
| C=CCSSC1N=CNc2nc[nH]c21 (stereo not given) | 34.9% (inactive) |
| COc1cccc(-c2nc3sccn3c2-c2ccnc(NCCCNS(=O)(=O)c3c(Cl)cccc3Cl)c2)c1 | 28.9% (inactive) |
| COC(=O)c1ccc(NC(=O)c2ccc(-c3cccc([N+](=O)[O-])c3)o2)cc1 | 103% (inactive) |
| O=C1/C(=C/c2cn(-c3ccccc3)nc2-c2ccccc2)SC(=S)N1CCc1ccccc1 | 99.4% (inactive) |
| O=C1/C(=C/c2ccccc2)SC(=S)N1CCc1ccc(O)cc1 | 88.6% (inactive) |
| CCc1nc(N)nc(N)c1C#CC(C)c1ccc(-c2ccncc2)cc1Cl (stereo not given) | 10.2% (inactive) |
| CCN(CC)c1ccc(-c2cc(-c3cc(OC)c(OC)c(OC)c3)nc(N3CCOCC3)c2C#N)cc1 | 18.8% (inactive) |

| SMILES | growth |
| --- | --- |
| Cc1cc(C)nc(SC2=C(Nc3ccc(O)cc3)C(=O)N(Cc3ccccc3)C2=O)n1 | 58% [40 µM] (inactive) |
| Clc1ccc2c(NCCNc3nc(N4CCOCC4)nc4ccccc34)ccnc2c1 | 11.7% (inactive) |
| C=C(C)[C@@H]1CC[C@]2(C(N)=O)CC[C@]3(C)[C@H](CC[C@@H]4[C@@]5(C)C/C(=C/c6ccco6)C(=O)C(C)(C)[C@@H]5CC[C@]43C)[C@@H]12 | 79.7% (inactive) |
| NC(=NCCCOc1ccc(Cl)cc1)Nc1ccc(C(F)(F)F)cc1 | 4.99% (active) |
| O=[N+]([O-])c1ccccc1/C=N\NC(=S)N/N=C/c1ccccc1[N+](=O)[O-] | 37.8% (inactive) |
| Cc1cc(C)c2nc3nc(C)cc(C)c3c(N)c2c1 | -18.6% (active) |
| Clc1ccc2c(NCCCCNc3nc(N4CCCCC4)nc4ccccc34)ccnc2c1 | 1.5% (active) |
| O=C1/C(=C/C(Cl)=C/c2ccccc2)SC(=S)N1CCc1ccc(O)cc1 | 9.33% (active) |
| COc1ccc(-n2nc(C)c3c(Nc4ccc(NC(=O)Nc5c(Cl)cccc5Cl)cc4)ncnc32)cc1 | 81.7% (inactive) |
| COc1cc2c(cc1-c1c(C)noc1C)ncc1nc(C3CCOCC3)n([C@H](C)COC(F)F)c12 | 46.6% (inactive) |
| O=C1C=C(OCC=C(Cl)Cl)C(=O)c2ccccc21 | 71% (inactive) |
| COc1cc2c(cc1-c1c(C)noc1C)ncc1nc(C3CCCCC3)n([C@H](C)COC(F)F)c12 | 47.6% (inactive) |
| CN1CCN(c2ccc(Nc3c4ccccc4nc4ccccc34)cc2)CC1 | 97.5% (inactive) |
| O=C(/C=C/C=C/c1ccc2c(c1)OCO2)N/N=C\c1ccc(O)cc1O | 13.3% (inactive) |
| COc1ccc(Nc2c3c4c(cccc4[nH]c2=O)C(=O)c2ccccc2-3)cc1 | 1.81% (active) |
| O=C(COc1cccc(/C=C2\CSc3ccccc3C2=O)c1)Nc1nccs1 | -51.1% (active) |
| CCNC(=O)Oc1ccc(/C(=C(\C)c2ccc(Cl)cc2)c2ccc(OCCN3CCCCC3)cc2)cc1 | 10.7% (inactive) |
| Cc1oc(-c2ccc(Cl)cc2Cl)cc1C(=O)Nc1nccs1 | 94% (inactive) |
| Cc1cc(NS(=O)(=O)c2ccc(-c3cnc(C4CC4)o3)cc2)ccc1Cl | 17.8% (inactive) |
| CCC#CC[C@H](O)C/C=C1/C(=O)C=C[C@@H]1C/C=C\CCCC(=O)OC | 1.17% (active) |
